Reference: PubChem BioAssay (NCATS)
Records with an inconclusive call do not appear. Active and inactive are the calls of the source. The call rests on the fitted dose curve.

Test: Confirmatory qHTS for activators (rescue) of SARS-CoV-2 Cytopathic Effect (CPE) (AID 1508606); further: nearly all actives have a fitted effect of over 70% in size
Conditions: Vero E6 SARS-CoV-2 CPE rescue, viability luminescence; series mostly up to 20 µM
Potency means the concentration at half of the fitted maximal effect.

**Q.** For `CCC(=O)c1ccc2c(c1)N(CCCN(C)C)c1ccccc1S2`, which Potency is on record?
**A.** The Potency was 11.2 µM (active).

**Q.** Which Potency does the source give for `O=c1[nH]c2ccccc2n1CCCN1CCN(C(c2ccccc2)c2ccccc2)CC1` here?
**A.** Its Potency is 11.2 µM (active).

**Q.** For `COc1ccc2cc1Oc1ccc(cc1)C[C@H]1c3c(cc4c(c3Oc3cc5c(cc3OC)CCN(C)[C@@H]5C2)OCO4)CCN1C`, which Potency is on record?
**A.** Its Potency is 1 µM (active).

**Q.** Which Potency does the source give for `Fc1ccc(C(c2ccc(F)cc2)N2CCN(C/C=C/c3ccccc3)CC2)cc1` here?
**A.** Its Potency is 11.2 µM (active).

**Q.** Which Potency does the source give for `CN1CCCN(C(c2ccccc2)c2ccc(Cl)cc2)CC1` (stereo not given) here?
**A.** Its Potency is 10 µM (active).

**Q.** With `CCCCN(CCCC)CCC(O)c1cc2c(Cl)cc(Cl)cc2c2cc(C(F)(F)F)ccc12` (stereo not given) as the molecule, how does the Potency read?
**A.** Its Potency is 3.55 µM (active).

**Q.** With `CC(C(O)c1ccccc1)N(C)CCOC(c1ccccc1)c1ccccc1` (stereo not given) as the molecule, how does the Potency read?
**A.** Its Potency is 10 µM (active).

**Q.** Which Potency does the source give for `CC(C)COCC(CN(Cc1ccccc1)c1ccccc1)N1CCCC1` (stereo not given) here?
**A.** The Potency was 11.2 µM (active).

**Q.** Which Potency does the source give for `CN(C)CCCN1c2ccccc2Sc2ccc(C(F)(F)F)cc21` here?
**A.** Its Potency is 10 µM (active).

**Q.** With `CCCN(CCC)C(=O)C(CCC(=O)OCCCN1CCN(CCOC(=O)Cc2c(C)n(C(=O)c3ccc(Cl)cc3)c3ccc(OC)cc23)CC1)NC(=O)c1ccccc1` (stereo not given) as the molecule, how does the Potency read?
**A.** The Potency was 10 µM (active).

**Q.** For `COC(=O)C1=C(C)NC(C)=C(C(=O)O[C@@H]2CCCN(Cc3ccccc3)C2)[C@@H]1c1cccc([N+](=O)[O-])c1`, which Potency is on record?
**A.** Its Potency is “inactive”.

**Q.** For `O=C(CCCN1CCN(c2ccc(F)cc2)CC1)NC1c2ccccc2CSc2ccccc21` (stereo not given), which Potency is on record?
**A.** The Potency was “inactive”.

**Q.** Which Potency does the source give for `CCN(CC)CCNc1ccc(CO)c2sc3ccccc3c(=O)c12` here?
**A.** The Potency was “inactive”.

**Q.** For `CCN(CC)CCCC(C)Nc1c2ccc(Cl)cc2nc2ccc(OC)cc12` (stereo not given), which Potency is on record?
**A.** The Potency was “inactive”.

**Q.** Which Potency does the source give for `COC(=O)[C@H]1[C@H]2C[C@@H]3c4[nH]c5cc(OC)ccc5c4CCN3C[C@H]2C[C@@H](OC(=O)/C=C/c2ccc(O)c(OC)c2)[C@@H]1OC` here?
**A.** The Potency was 12.6 µM (active).
